Bioassay records from PubChem BioAssay.
PLCg1 inh = blocks human PLC-gamma1 enzyme activity. P19174. purified PLC-gamma1, fluorogenic substrate, fluorescence. inhibition, % at 12.2 µM. 370,000 compounds, 0.84% hits. AID 720700; in the data active means inhibition above about 9.5%
ADAM17 inh = ADAM17 inhibition, QFRET primary screen. P78536. recombinant ADAM17, EDANS/DABCYL FRET peptide cleavage. inhibition, % at 6.95 µM. 370,000 compounds, 0.83% hits. AID 720648;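 active means inhibition above the mean of compounds lying between control limits plus 3 SD, set per campaign, cut at about 8.5% in these data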;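 further: 0% = DMSO-only wells as the low control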
Target sequence (P78536 215-824 limits assumed): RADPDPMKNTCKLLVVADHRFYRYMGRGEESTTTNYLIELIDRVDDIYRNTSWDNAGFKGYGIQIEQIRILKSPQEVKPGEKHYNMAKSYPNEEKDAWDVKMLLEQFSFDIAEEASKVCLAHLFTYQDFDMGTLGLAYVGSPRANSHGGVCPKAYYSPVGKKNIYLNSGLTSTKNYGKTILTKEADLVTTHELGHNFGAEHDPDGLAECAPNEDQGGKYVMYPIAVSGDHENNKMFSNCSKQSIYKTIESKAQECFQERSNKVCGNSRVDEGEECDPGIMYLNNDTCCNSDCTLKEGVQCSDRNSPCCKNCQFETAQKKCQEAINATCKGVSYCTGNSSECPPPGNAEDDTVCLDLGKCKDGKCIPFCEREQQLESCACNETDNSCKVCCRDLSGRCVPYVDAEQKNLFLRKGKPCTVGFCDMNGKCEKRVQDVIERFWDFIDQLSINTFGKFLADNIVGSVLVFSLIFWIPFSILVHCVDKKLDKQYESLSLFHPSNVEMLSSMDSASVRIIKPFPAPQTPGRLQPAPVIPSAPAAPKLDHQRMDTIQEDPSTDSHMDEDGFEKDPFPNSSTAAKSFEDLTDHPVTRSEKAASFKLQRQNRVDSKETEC
PLCb3 inh = inhibitors of human phospholipase C beta3; Q01970; Purified PLC-beta3, fluorogenic substrate, fluorescence; 370,000 compounds, 0.18% hits; inhibition, % at 12.2 µM; AID 720704; in the data active means inhibition above about 11%;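 further: 0% = median of compound wells on plate and 100% = full blocker control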
KLK7 zymogen act = activators of human kallikrein-7 zymogen | P49862 | activation, % at 7 µM | purified proKLK7, EDANS-DABCYL substrate fluorescence; 100% is mature enzyme control, 0% vehicle | 370,000 compounds, 0.9% hits;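 active means activation above the mean of all tested compounds plus 3 SD, computed per campaign excluding outliers beyond control limits, cut at about 13% in these data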
ADAM10 inh = ADAM10 inhibition, QFRET primary screen; inhibition, % at 7 µM; recombinant ADAM10, EDANS/DABCYL FRET peptide cleavage, 3 h; O14672; 370,000 compounds, 0.62% hits;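 active means inhibition above a per-campaign cutoff equal to the mean of compounds falling between control-based bounds plus 3 SD, cut at about 20% in these data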;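 further: 0% = DMSO wells while the 100% control is not disclosed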
proKLK7 act conf = proKLK7 activation, confirmation | 3,200 compounds, 68% hits | activation, % at 7 µM | shares compounds with KLK7 zymogen act | purified proKLK7, EDANS-DABCYL substrate fluorescence; scaled: vehicle 0, mature enzyme 100 | AID 686949;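 active means activation, as change over the incubation, above the mean of all tested compounds plus 3 SD, cut at about 13% in these data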
EDANS-DABCYL int = optically interferes with EDANS-DABCYL signal, flagging KLK7 hits; shares compounds with KLK7 zymogen act; EDANS-DABCYL substrate fluorescence interference, no enzyme, 4 h; solvent 0%, active enzyme control 100%; activation, % at 7 µM; 3,200 compounds, 80% hits; AID 686952;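 active means activation above the all-compound mean plus 3 SD, ignoring values outside control-based bounds, cut at about 4.8% in these data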;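 further: value is the 4 h activation minus the activation read at time zero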
Active calls of the source: *; i = inactive; . = no result shown. In the library only some 2.9% were active in any assay of this set; here they are far more common.

SMILES	PLCg1 inh	ADAM17 inh	PLCb3 inh	KLK7 zymogen act	ADAM10 inh	proKLK7 act conf	EDANS-DABCYL int
CCC(NC(=O)OC(C)(C)C)C(=O)Oc1ccc2c3c(c(=O)oc2c1)CCC3 (stereo not drawn)	i	i	i	107*	i	664*	670*
O=C(NN=Cc1ccccc1O)C(O)c1ccccc1 (stereo not drawn)	-30	-14	-35	-62	-58	.	.
CC1CN(C2=Nc3cccc4cccc2c34)CC(C)O1 (stereo not drawn)	-354	-22	i	44*	-65	6	5.7*
O=C1c2ccccc2NC(c2cccs2)N1NS(=O)(=O)c1ccccc1 (stereo not drawn)	-263	-160	-327	36*	-422	5	4.5*
Cc1cccc(S(=O)(=O)NC(=O)C2(C)CCN2C(=O)Cc2ccc(C(C)(C)C)cc2)c1 (stereo not drawn)	0	4	-5	0	11	.	.
O=C1c2cccc3cccc(c23)C(=O)N1OS(=O)(=O)c1ccc(Br)cc1	-3	0	-2	1	3	.	.
Cc1cc(N2CCC(N(C)C3CCCC3)CC2)nc2cc(O)ccc12	i	-282	i	16*	i	25*	31*
Cc1sc(N)nc1-c1ccccc1	-1	-1	-4	1	0	.	.
CN(C)CCCNC(=O)c1cccc(-c2cnc3cccnn23)c1	i	-399	i	54*	i	60*	62*
O=C(CSc1nc2nc(-c3cccs3)cc(C(F)(F)F)c2c(=O)[nH]1)NCc1ccco1	-308	i	-424	16*	i	-34	-23
CC1(c2ccccc2)NC(=O)N(CC(=O)NNC(=O)c2cccc(Cl)c2)C1=O (stereo not drawn)	3	-5	-13	0	2	.	.
CN(C)S(=O)(=O)c1ccc(-c2cn3ccccc3n2)cc1	-485	-452	i	30*	i	22*	31*
O=C1CCN(C(=O)c2cccs2)c2ccccc21	-3	-1	-3	0	3	.	.
CCOC(=O)c1cc(N2CCCCC2)nc2ccccc12	-194	-54	-287	17*	-214	3	4.9*
COc1ccccc1C(=O)Oc1ccc2ccc(=O)oc2c1	i	i	i	356*	i	693*	694*
O=C(/C=C/c1cccs1)Nc1ccc(N2CCOCC2)c(S(=O)(=O)Nc2cc(Cl)ccc2Cl)c1	-4	-1	-11	0	-6	.	.
COc1ccc(C2Nc3ccccc3C(=O)N2NS(=O)(=O)c2ccccc2)cc1OC (stereo not drawn)	-157	-82	-194	17*	-241	4	9.0*
Fc1cc(F)c(CSc2nnc(-c3cccnc3)n2Cc2ccccc2)cc1F	2	-1	1	1	1	.	.
O=c1c2ccccc2[nH]c2ccc(O)cc12	-200	-156	-304	10	-481	.	.
CC(=O)c1cc2c(cc1NC(=O)CCNC(=O)c1ccccc1Cl)OCO2	-50	-24	-65	1	-62	.	.
O=S(=O)(c1cccc(-c2cn3cccnc3n2)c1)N1CCOCC1	i	i	i	30*	i	71*	67*
CCOC(=O)CC1(C)NC(=O)c2c(C)sc(C(=O)OCC)c2N1 (stereo not drawn)	i	-236	i	13*	i	-16	-22
O=S1(=O)CCN2C=C(Cl)C=C(Cl)C2=N1	-432	-469	i	25*	i	33*	29*
OCc1ccccc1-c1nc(NCC2CC2)nc2ccsc12	-380	-384	-472	15*	i	-18	6.9*
CCOC(=O)c1c(NC(=O)c2ccco2)n(C2CCCCC2)c2nc3ccccc3nc12	-433	-180	i	21*	i	-19	-28
Cc1ccc(C)c(-c2cc(C(=O)Nc3nccs3)c3ccccc3n2)c1	-2	3	-1	-1	17	.	.
CCCCOC(=O)Nc1ccc(C(=O)OCCC)cc1	0	3	-1	-1	9	.	.
Cc1c(-c2ccccc2)c(=O)oc2ccc(O)cc12	-78	-8	-122	3	-6	.	.
